Data as given in ChEMBL document CHEMBL3988442, “University of Dundee, Small-Polar-MMV Screening Library” (2021).
In all, about 48,000 compounds went through this assay and about 13,000 (27%) showed an effect of 50% or more. This is one part of the list.

Test system: Wolbachia pipientis
Assay: Anti-Wolbachia Cell-Based Screen
Assay type: functional
Set-up: scale not given: in the data most compounds retested in dose-response had high values
Conditions: 5 µM

First: Cc1oncc1S(=O)(=O)N1CCCC(C)(Cc2ccc3c(c2)OCO3)C1 (centres undefined)
Second: O=C(c1cc(COc2ccc3c(c2)OCO3)[nH]n1)N1CCCO1
The “Percent Effect” value of the first is lower: -3.14% for the first, -2.662% for the second.

Going from `CS(=O)(=O)NCCC(=O)NCc1cccnc1-n1cnc2ccccc21` to `O=C(CCNC(=O)c1ccoc1)Nc1ccccc1F`, the “Percent Effect” value falls from 11.61% to -1.29%.

Compared with `O=C(CS(=O)(=O)C1CCCC1)NC1CCCc2cc(OC(F)F)ccc21` (centres undefined), `CC(=O)N1CCN(CCNS(=O)(=O)c2c(F)cccc2F)CC1` is higher in “Percent Effect” value: -7.219% for the first, 115.2% for the second.

Compared with `COCCN(Cc1ccccn1)C(=O)CC1OCCc2sccc21` (centres undefined), `O=C(c1ncoc1-c1ccco1)N(Cc1ccco1)CC1CCCO1` (centres undefined) is lower in “Percent Effect” value: 9.879% for the first, 1.49% for the second.

First: CSCc1noc(CN2CC3(CCCC3)CC2=O)n1
Second: CN1CCN(Cc2ccccc2Cl)CC12CCC(=O)N(CC1CC1)CC2 (centres undefined)
The “Percent Effect” value of the first is lower: -12.65% for the first, 19.23% for the second.

Going from `CN(C)C(C(=O)N1CCN(C(=O)c2ccc[nH]2)CC1)c1ccc(F)cc1` (centres undefined) to `CC(=O)N1CCN(CCNS(=O)(=O)c2cc(F)ccc2C)CC1`, the “Percent Effect” value rises from 1.074% to 96.01%.

Compared with `CC(C)c1noc(-c2cccc(OCC(N)=O)c2)n1`, `CN1CCC(Cc2noc(-c3cccc(OCC(N)=O)c3)n2)CC1` is lower in “Percent Effect” value: 109.4% for the first, 14.54% for the second.

Compared with `CC(C)c1ncc2c(n1)CN(Cc1cccc(OCC(N)=O)c1)CC2`, `Cc1nsc(N2CCN(Cc3cccc(F)c3)CC2)n1` is lower in “Percent Effect” value: -10.24% for the first, -33.99% for the second.

Going from `CN(CCOc1cccc(CN)c1)C1CCOCC1` to `COc1ccc(-c2n[nH]cc2CN(C)CCC2CCOCC2)cc1F`, the “Percent Effect” value falls from 3.585% to -12.67%.

Compared with `Cc1cnn(CCCNC(=O)C2CCCCN2Cc2cccnc2)c1` (centres undefined), `Cn1cc(-c2ccc(C3CCCCN3Cc3cccnc3)cn2)cn1` (centres undefined) is higher in “Percent Effect” value: 8.943% for the first, 97.17% for the second.

Compared with `Cn1cc(CN2CCCCC2c2ccc(-c3cccc(F)c3)nc2)cn1` (centres undefined), `Cn1cc(CN2CCCCC2c2ccc(-c3cccc(Cl)c3)nc2)cn1` (centres undefined) is higher in “Percent Effect” value: 28.65% for the first, 64.04% for the second.

Compared with `Cn1c(Cl)cnc1CN1CCCC1c1ccc2c(c1)OCCO2` (centres undefined), `Cn1cc(CN2CCCCC2c2ccc(-c3cnn(C)c3)nc2)cn1` (centres undefined) is higher in “Percent Effect” value: -20.61% for the first, 49.11% for the second.

First: CN(CC(=O)Nc1ccccc1)C(=O)CN(C)c1ccc(Cl)cn1
Second: N#Cc1ncn(CCC(=O)Nc2cccc(Cl)c2)n1
The “Percent Effect” value of the first is lower: -3.187% for the first, 93.03% for the second.

Compared with `CSc1ncc(CNCC2(N3CCCCC3)Cc3ccccc3C2)cn1`, `Cc1nc(CNCc2ccc(N3CCN(C)CC3)nc2)cs1` is higher in “Percent Effect” value: -2.025% for the first, -1.26% for the second.

First: Cc1noc(CS(=O)(=O)c2cc(F)ccc2F)n1
Second: Cc1ccc(F)cc1S(=O)(=O)NCc1cccc(CS(C)(=O)=O)c1
The “Percent Effect” value of the first is higher: 2.12% for the first, -14.38% for the second.

Compared with `O=C(NCc1ccccc1)C1CN(c2ccccn2)CCO1` (centres undefined), `Cc1cnc(N2CCOC(C(=O)NCc3ccccc3)C2)s1` (centres undefined) is lower in “Percent Effect” value: 195.5% for the first, 138.3% for the second.

First: O=C(NCc1ccncc1)C1CN(c2nc3ccccc3s2)CCN1 (centres undefined)
Second: Nc1nccc(N2CCNC(C(=O)NCc3ccccn3)C2)n1 (centres undefined)
The “Percent Effect” value of the first is higher: 6.015% for the first, -0.8592% for the second.

Compared with `CCC1CN(C(=O)c2cnc(-c3ccccc3)s2)CCO1` (centres undefined), `O=C(Cc1cccs1)N1CCCC(CNS(=O)(=O)Cc2ccccc2)C1` (centres undefined) is higher in “Percent Effect” value: -14.04% for the first, -8.788% for the second.

Compared with `O=C(NC[C@H]1OC[C@@H]2CCN(c3ccccn3)C[C@@H]21)c1ccco1`, `O=C(O)C(F)(F)F.O=C(O)[C@]12CCCN(Cc3ccccc3)C[C@H]1CN(c1ncccn1)C2` is lower in “Percent Effect” value: -8.109% for the first, -10.65% for the second.

Compared with `CN(C)c1ccccc1C(=O)N1C[C@@H](CN2CCOCC2)[C@@H](CO)C1`, `CSCc1cccc(S(=O)(=O)NCCCN2CCOCC2)c1` is lower in “Percent Effect” value: 9.943% for the first, -6.624% for the second.

Going from `O=C1N[C@@H]2CCN(C(=O)c3ccccc3)[C@@H]2C(=O)N1Cc1ccccc1` to `O=C1N(Cc2ccccc2)C[C@H]2CN(Cc3ccccc3Cl)CCN12`, the “Percent Effect” value rises from -7.073% to -1.651%.

Compared with `N#Cc1ncn(CCC(=O)Nc2ccccc2F)n1`, `N#Cc1ncn(CCC(=O)Nc2ccc(Cl)cc2F)n1` is lower in “Percent Effect” value: 141.3% for the first, 11.11% for the second.

Going from `N#Cc1ncn(CCS(=O)(=O)c2ccc(Cl)cc2)n1` to `N#Cc1ncn(CCS(=O)(=O)c2ccc(Br)cc2)n1`, the “Percent Effect” value rises from -0.6249% to 14.03%.

First: N#Cc1ncn(CCS(=O)(=O)c2ccccc2)n1
Second: N#Cc1ncn(CCC(=O)Nc2c(Cl)cccc2Cl)n1
The “Percent Effect” value of the first is higher: 11.97% for the first, -3.932% for the second.

Going from `N#Cc1ncn(CC(=O)Nc2cc(Cl)ccc2F)n1` to `N#Cc1ncn(CCC(=O)Nc2cc(Cl)ccc2Cl)n1`, the “Percent Effect” value rises from -2.838% to 94.62%.

Going from `Cc1ccc(F)cc1NC(=O)CCn1cncn1` to `N#Cc1ncn(CCC(=O)Nc2ccc(F)c(F)c2)n1`, the “Percent Effect” value rises from -7.237% to 100.3%.

Going from `CCCC1CCN(C(=O)c2coc(COc3ccc(OC)cc3)n2)C1` (centres undefined) to `COc1ccc(C[C@H]2CN(Cc3ccoc3)CC[C@@H]2OC)cc1.O=C(O)C(F)(F)F`, the “Percent Effect” value rises from 13.18% to 76.48%.

Going from `CCOc1c(Br)cc(CNC(C)c2nnc3n2CCC3)cc1OC` (centres undefined) to `Cc1cc(C(=O)N2CCc3nnc(N(C)C)cc3C2)c(C)n1C1CC1`, the “Percent Effect” value rises from -3.79% to 2.988%.

First: COc1ccc(C[C@H]2CN(C3CCOCC3)CC[C@@H]2OCC2CC2)cc1.O=C(O)C(F)(F)F
Second: COc1ccc(C[C@H]2CN(C3CCOCC3)CC[C@H]2OCC2CC2)cc1.O=C(O)C(F)(F)F
The “Percent Effect” value of the first is higher: -34.49% for the first, -41.15% for the second.

First: COc1ccc(C[C@H]2CN(Cc3ccoc3)CC[C@H]2OC)cc1.O=C(O)C(F)(F)F
Second: COc1ccc(CN2C[C@@H]3CN(Cc4ccoc4)C[C@@H]3C2=O)cc1.O=C(O)C(F)(F)F
The “Percent Effect” value of the first is higher: 63.46% for the first, -0.9609% for the second.

Going from `COc1ccc(CN2CCN(S(=O)(=O)c3cc(C(=O)O)cs3)CC2)cc1` to `O=c1ccc(-c2cccs2)nn1CN1CCN(Cc2ccccc2)CC1`, the “Percent Effect” value rises from 1.54% to 10.59%.

Compared with `Cc1cc(-c2nn(C)c(Cl)c2CN2CCOCC2CC(=O)O)no1` (centres undefined), `Cn1ncc2ccc(C3CCCN(C(=O)Cc4cccs4)C3)nc21` (centres undefined) is higher in “Percent Effect” value: 1.04% for the first, 73.59% for the second.

First: CCCS(=O)(=O)c1ncc(CN2CCC(C)CC2)n1CC1CCCO1 (centres undefined)
Second: CC1CCN(CCCNS(=O)(=O)c2cccc(F)c2)CC1.Cl
The “Percent Effect” value of the first is lower: -5.004% for the first, 5.28% for the second.

First: CC(=O)N1CCN(CCNc2ncc(Br)cc2C)CC1
Second: CC(=O)N1CCN(CCNS(=O)(=O)c2cc(F)cc(F)c2)CC1
The “Percent Effect” value of the first is lower: 3.175% for the first, 102.1% for the second.

Going from `O=S(=O)(NCCCN1CCCC1)c1cc(F)cc(F)c1` to `CC1CCN(CCCNS(=O)(=O)c2cc(F)cc(F)c2)CC1.Cl`, the “Percent Effect” value falls from -0.6955% to -12.88%.

Going from `O=S(=O)(NCCC(O)c1cccs1)c1c(F)cccc1F` (centres undefined) to `CS(=O)(=O)Cc1cccc(CNS(=O)(=O)c2ccc(F)c(F)c2)c1`, the “Percent Effect” value falls from 0.3394% to -9.477%.

Going from `CC(=O)N1CCN(CCNS(=O)(=O)c2cccc(F)c2)CC1` to `CC(=O)N1CCN(CCNS(=O)(=O)c2ccc(F)c(F)c2)CC1`, the “Percent Effect” value falls from 146.4% to 114.9%.

Compared with `CC(=O)N1CCN(CCCSCc2ccccc2)CC1`, `c1ccc(CN2CCN(Cc3cscn3)CC2)cc1` is higher in “Percent Effect” value: -1.866% for the first, 8.549% for the second.

First: CN(CCCNS(=O)(=O)N1CCC2(CC1)OCCO2)c1ccccc1
Second: CN(C)S(=O)(=O)N1CCCCC1CCc1ccc(O)cc1 (centres undefined)
The “Percent Effect” value of the first is higher: 15.24% for the first, 3.428% for the second.

First: CNc1ccnc(N2C[C@@H]3CC[C@H](C2)N(CCOC)C3=O)n1
Second: COCCc1noc(C2CCN(C(=O)Nc3cccs3)CC2)n1
The “Percent Effect” value of the first is higher: -5.532% for the first, -7.09% for the second.

First: O=S(=O)(NCCN1CC=CC1)c1ccc(Cl)cc1
Second: Cc1nsc(NCCNS(=O)(=O)c2cccc(Cl)c2)n1
The “Percent Effect” value of the first is lower: -10.33% for the first, 1.185% for the second.

Compared with `Cn1ncc2ccc(C3CCCN(Cc4ccsc4)C3)nc21` (centres undefined), `Cn1ncc2ccc(C3CCCN(Cc4cccs4)C3)nc21` (centres undefined) is lower in “Percent Effect” value: 178.8% for the first, 161.9% for the second.

Going from `COCC1CN(C(=O)Cc2cccs2)Cc2c1cnn2C` (centres undefined) to `Cn1cc(CN2CCO[C@H]3CN(Cc4ccsc4)C[C@H]32)cn1`, the “Percent Effect” value rises from -7.933% to -4.934%.

First: O=C(c1cnc(Cc2c(Cl)cccc2Cl)nc1O)N1CCNCC1
Second: O=C1CCC(=O)N1c1nn(Cc2c(F)cccc2Cl)cc1Cl
The “Percent Effect” value of the first is lower: 20.47% for the first, 84.15% for the second.

First: O=C1CCC(=O)N1c1nn(Cc2ccccc2Cl)cc1Cl
Second: O=C1CCC(=O)N1c1nn(Cc2ccccc2)cc1Cl
The “Percent Effect” value of the first is higher: 119% for the first, 98.19% for the second.

Compared with `CCn1cc(C(=O)N(C)Cc2c(F)cccc2Cl)cn1`, `Fc1cccc(Cl)c1CN1CCn2c(nnc2C2CC2)C1` is lower in “Percent Effect” value: 10.91% for the first, -25.63% for the second.

Compared with `O=C1CCC(=O)N1c1nn(Cc2cccc(F)c2)cc1Cl`, `O=C1CCC(=O)N1c1nn(Cc2ccc(F)cc2)cc1Cl` is higher in “Percent Effect” value: 81.78% for the first, 96.9% for the second.

First: O=C1N(c2cccc(Cl)c2)Cc2nc(=O)n(Cc3cccc(F)c3)n21
Second: CC(C)C1CN(c2ncccc2Cl)CCC(=O)N1Cc1ccc(F)cc1 (centres undefined)
The “Percent Effect” value of the first is lower: -1.382% for the first, 6.297% for the second.

First: CS(=O)(=O)c1nnc(NC(=O)CCc2cccc(Cl)c2)[nH]1
Second: CNC(=O)[C@@H]1C[C@@H](N)CN1C(=O)CCSCc1ccc(F)cc1
The “Percent Effect” value of the first is higher: -4.467% for the first, -13.45% for the second.

First: COc1cc(OC)c(CNC(=O)NCC(=O)N(C)C)c(OC)c1
Second: Cc1cnc(N2C[C@@H]3CN(Cc4ccco4)CCC[C@]3(C(=O)O)C2)nc1.O=C(O)C(F)(F)F
The “Percent Effect” value of the first is lower: -14.89% for the first, 5.679% for the second.

Going from `COc1nccnc1N1CCN(Cc2ccc(F)cc2)C(=O)C1` to `Cc1ccc(CN2CCC[C@]3(C(=O)O)CN(c4ncccn4)C[C@@H]3C2)o1.O=C(O)C(F)(F)F`, the “Percent Effect” value rises from -14.02% to -9.127%.

First: Cc1ccc(CN(CCCO)Cc2nc3ccccc3[nH]2)s1
Second: O=C(O)C(F)(F)F.O=C(O)C(F)(F)F.O=C(O)[C@]12CCCN(Cc3ccncc3)C[C@H]1CN(c1ncccn1)C2
The “Percent Effect” value of the first is lower: -7.789% for the first, 1.194% for the second.

Compared with `O=C(C1CCC2(CCN(c3nncs3)CC2)CO1)N1CCCC1.O=C(O)C(F)(F)F` (centres undefined), `CNC(=O)C1CCC2(CCN(c3nncs3)CC2)CO1.O=C(O)C(F)(F)F` (centres undefined) is higher in “Percent Effect” value: -6.023% for the first, 1.191% for the second.

Compared with `Cc1cnc(N2C[C@@H]3CN(C4CCOC4)CCC[C@]3(C(=O)O)C2)nc1.O=C(O)C(F)(F)F` (some centres undefined), `O=C(O)C(F)(F)F.O=C(O)[C@]12CCCN(C3CCOC3)C[C@H]1CN(c1nncs1)C2` (some centres undefined) is lower in “Percent Effect” value: 115.6% for the first, 113.4% for the second.

With `O=C(O)C(F)(F)F.O=C(O)[C@]12CCCN(CC3CCOC3)C[C@H]1CN(c1ncccn1)C2` (some centres undefined) the “Percent Effect” value was 119%.
